From the supplement of paper PMC9177965 come the findings set out here.

For the first assay, the system named is HT29 RNF43 G659fs (RNF43 659mut, CRISPR-edited). Nature of the assay: cell viability activity relative to DMSO (negative = inhibition); higher = more viable cells (less growth inhibition). To be noted: 5 µM; 96 h. The procedure:
(§1)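 Broad Repurposing Library primary screen at a single dose of 5 uM. HT29 sg-Ctrl and HT29 RNF43 G659fs CRISPR-edited isogenic cells were seeded at 2500 cells/well in 384-well plates in duplicate and treated for 96 h. Viability was read by CellTiter-Glo and reported as % activity relative to DMSO, with MG132 as the positive control (negative = growth inhibition).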
`Nc1ccn([C@@H]2O[C@H](CO)[C@@H](O)C2(F)F)c(=O)n1`: the cell viability activity was -63.6%.
The same measure, in the same setting: the same measure for `OCCn1cc(-c2ccc3c(c2)CC/C3=N\O)c(-c2ccncc2)n1`: -29.3%.
Still for that read-out and setting: the figure for `CC(=O)N(O)CCCCCNC(=O)CCC(=O)N(O)CCCCCNC(=O)CCC(=O)N(O)CCCCCN` is -56.3%; for `Cc1cccc(/C=N/Nc2cc(N3CCOCC3)nc(OCCc3ccccn3)n2)c1` it is -66%.
On the same count and under the same terms, the same measure for `c1cc(Nc2cc(C3CC3)[nH]n2)nc(Nc2ccc3nc[nH]c3c2)n1`: -29.4%; for `COc1cc2ncnc(Nc3ccc(F)c(Cl)c3)c2cc1NC(=O)/C=C/CN1CCCCC1`: -93.1%.
In the case of `Nc1ncn([C@@H]2O[C@H](CO)[C@@H](O)[C@H]2O)c(=O)n1`, the cell viability activity is -24.4%.
Same read-out and setting: the same measure for `Cc1cc(OCc2nnc(SC3CCCC3)n2-c2cccnc2)ccc1-c1ccc(S(C)(=O)=O)cc1`: -86.4%; for `CCCCCCCCc1ccc(CCC(N)(CO)CO)cc1`: -97.8%.
Same read-out and setting: the same measure for `CCCCCCCC[N+](C)(C)Cc1ccccc1`: -22.5%.
Still for that read-out and setting: the figure for `Cn1cc(-c2ccncc2)c(-c2ccc(OCc3ccc4ccccc4n3)cc2)n1` is -46.2%; for `CNc1nc(-c2ccc3c(N)n[nH]c3c2)cc(N2C[C@@H](C(=O)NC3CCCCC3)CC[C@H]2C)n1` it is -31.4%; for `c1cc(-c2cnn3cc(-c4ccc(N5CCNCC5)cc4)cnc23)c2cccnc2c1` it is -97.7%.
For the compound `Cn1ncc(Cl)c1-c1cc(C(=O)N[C@H](CN)Cc2ccc(F)c(F)c2)oc1Cl`, the cell viability activity was -70.4%.
Still for that read-out and setting: the same measure for `COc1ccc(-c2cc3c(C)nc(N)nc3n([C@H]3CC[C@H](OCCO)CC3)c2=O)cn1`: -94%; for `CN1CCN(CCOc2cc(OC3CCOCC3)c3c(Nc4c(Cl)ccc5c4OCO5)ncnc3c2)CC1`: -54.8%; for `Nc1nccc2c1ncn2C1C=C(CO)C(O)C1O` (stereo unspecified): -38.4%.
With `Cc1[nH]c2ccccc2c1CCNCc1ccc(/C=C/C(=O)NO)cc1`, the cell viability activity is -99.3%.
Same read-out and setting: the figure for `Nc1nc2[nH]cnc2c(=S)[nH]1` is -81.6%; for `COc1ccc(C[C@H](NC(=O)[C@H](C)NC(=O)CN2CCOCC2)C(=O)N[C@@H](Cc2ccccc2)C(=O)[C@@]2(C)CO2)cc1` it is -95.4%.
The same measure, in the same setting: the same measure for `CC(C)C[C@@H](C=O)NC(=O)[C@H](CC(C)C)NC(=O)[C@H](CC(C)C)NC(=O)OCc1ccccc1`: -96.9%.
On the same count and under the same terms, the figure for `COc1ccc(-c2nc(N3CCOCC3)c3sc(CN(C)c4ncc(C(=O)NO)cn4)cc3n2)cn1` is -94.5%.
For `Cc1cccc(/C=N/Nc2cc(N3CCOCC3)n3nc(-c4ccncc4)cc3n2)c1`, the cell viability activity is -56.4%.
Still for that read-out and setting: the figure for `COc1ccc(F)c(F)c1C(=O)c1cnc(NC2CCN(S(C)(=O)=O)CC2)nc1N` is -69%; for `Cc1cnc(Nc2ccc(OCCN3CCCC3)cc2)nc1Nc1cccc(S(=O)(=O)NC(C)(C)C)c1` it is -95%; for `O=C(/C=C\n1cnc(-c2cc(C(F)(F)F)cc(C(F)(F)F)c2)n1)N1CC(F)(F)C1` it is -72.2%.
Still for that read-out and setting: the same measure for `CSc1ccccc1Nc1nc(N2CCNCC2)nc2c(NCC3CC3)ncnc12`: -95.8%; for `Nc1ncnc2c1nc(Br)n2[C@@H]1O[C@@H]2COP(=O)(O)O[C@H]2[C@H]1O`: -26.8%; for `CN(C)C(=O)C(CCN1CCC(O)(c2ccc(Cl)cc2)CC1)(c1ccccc1)c1ccccc1`: -67.6%.
Still for that read-out and setting: the same measure for `Nc1ncnc2c1c(-c1cccc(OCc3ccccc3)c1)cn2C1CC(CN2CCC2)C1` (stereo unspecified): -55.1%; for `Cc1cnc(Nc2ccc(F)cc2Cl)nc1-c1c[nH]c(C(=O)N[C@H](CO)c2cccc(Cl)c2)c1`: -73.7%.
For `CC(=O)Nc1nc(C)c(-c2ccc(Cl)c(S(=O)(=O)NCCO)c2)s1`, the cell viability activity is -53.2%.
Still for that read-out and setting: the figure for `Cc1ccc([N+](=O)[O-])cc1S(=O)(=O)N(C)/N=C/c1cnc2ccc(Br)cn12` is -88.7%.
Same read-out and setting: the figure for `Cc1cc(I)ccc1Nc1c(C(=O)NOCC2CC2)cc(F)c(F)c1F` is -65.5%; for `CCOc1cc2ncc(C#N)c(Nc3ccc(OCc4ccccn4)c(Cl)c3)c2cc1NC(=O)/C=C/CN(C)C` it is -50.3%.
The same measure, in the same setting: the same measure for `CC(=O)c1cnc2ccc(-c3cc(Cl)c(O)c(Cl)c3)nc2c1N[C@H]1CC[C@H](CN(C)C)CC1`: -89.2%.
Consider `O=C(Nc1c[nH]nc1-c1nc2ccc(CN3CCOCC3)cc2[nH]1)NC1CC1`, for which the cell viability activity was -72.3%.
The same measure, in the same setting: the figure for `C#CCC(Cc1cnc2nc(N)nc(N)c2n1)c1ccc(C(=O)N[C@@H](CCC(=O)O)C(=O)O)cc1` (stereo partly specified) is -68.9%.

A further assay relates to HT29 sg-Ctrl (RNF43 wildtype). The description is as above. To be noted: 5 µM; 96 h. The procedure: as §1
Take `Nc1ccn([C@@H]2O[C@H](CO)[C@@H](O)C2(F)F)c(=O)n1`: the cell viability activity was -67.1%.
Regarding `OCCn1cc(-c2ccc3c(c2)CC/C3=N\O)c(-c2ccncc2)n1`, the cell viability activity was -39.2%.
Same read-out and setting: the same measure for `CC(=O)N(O)CCCCCNC(=O)CCC(=O)N(O)CCCCCNC(=O)CCC(=O)N(O)CCCCCN`: -45%; for `Cc1cccc(/C=N/Nc2cc(N3CCOCC3)nc(OCCc3ccccn3)n2)c1`: -62.4%; for `c1cc(Nc2cc(C3CC3)[nH]n2)nc(Nc2ccc3nc[nH]c3c2)n1`: -65.9%.
In the case of `COc1cc2ncnc(Nc3ccc(F)c(Cl)c3)c2cc1NC(=O)/C=C/CN1CCCCC1`, the cell viability activity is -77.9%.
Turning to `Nc1ncn([C@@H]2O[C@H](CO)[C@@H](O)[C@H]2O)c(=O)n1`, the cell viability activity is -7.11%.
Still for that read-out and setting: the same measure for `Cc1cc(OCc2nnc(SC3CCCC3)n2-c2cccnc2)ccc1-c1ccc(S(C)(=O)=O)cc1`: -74.8%; for `CCCCCCCCc1ccc(CCC(N)(CO)CO)cc1`: -94.1%.
Same read-out and setting: the same measure for `CCCCCCCC[N+](C)(C)Cc1ccccc1`: -16.8%; for `Cn1cc(-c2ccncc2)c(-c2ccc(OCc3ccc4ccccc4n3)cc2)n1`: -38.8%; for `CNc1nc(-c2ccc3c(N)n[nH]c3c2)cc(N2C[C@@H](C(=O)NC3CCCCC3)CC[C@H]2C)n1`: -23%.
Still for that read-out and setting: the figure for `c1cc(-c2cnn3cc(-c4ccc(N5CCNCC5)cc4)cnc23)c2cccnc2c1` is -96.2%; for `Cn1ncc(Cl)c1-c1cc(C(=O)N[C@H](CN)Cc2ccc(F)c(F)c2)oc1Cl` it is -61.1%; for `COc1ccc(-c2cc3c(C)nc(N)nc3n([C@H]3CC[C@H](OCCO)CC3)c2=O)cn1` it is -84.6%.
`CN1CCN(CCOc2cc(OC3CCOCC3)c3c(Nc4c(Cl)ccc5c4OCO5)ncnc3c2)CC1`: the cell viability activity is -58.9%.
On the same count and under the same terms, the same measure for `Nc1nccc2c1ncn2C1C=C(CO)C(O)C1O` (stereo unspecified): -46.7%.
On the same count and under the same terms, the same measure for `Cc1[nH]c2ccccc2c1CCNCc1ccc(/C=C/C(=O)NO)cc1`: -96.1%.
On the same count and under the same terms, the same measure for `Nc1nc2[nH]cnc2c(=S)[nH]1`: -73.9%.
In the case of `COc1ccc(C[C@H](NC(=O)[C@H](C)NC(=O)CN2CCOCC2)C(=O)N[C@@H](Cc2ccccc2)C(=O)[C@@]2(C)CO2)cc1`, the cell viability activity was -94.4%.
As for `CC(C)C[C@@H](C=O)NC(=O)[C@H](CC(C)C)NC(=O)[C@H](CC(C)C)NC(=O)OCc1ccccc1`, the cell viability activity was -96.2%.
Still for that read-out and setting: the same measure for `COc1ccc(-c2nc(N3CCOCC3)c3sc(CN(C)c4ncc(C(=O)NO)cn4)cc3n2)cn1`: -93.5%; for `Cc1cccc(/C=N/Nc2cc(N3CCOCC3)n3nc(-c4ccncc4)cc3n2)c1`: -51.8%.
Same read-out and setting: the same measure for `COc1ccc(F)c(F)c1C(=O)c1cnc(NC2CCN(S(C)(=O)=O)CC2)nc1N`: -65.9%.
Still for that read-out and setting: the same measure for `Cc1cnc(Nc2ccc(OCCN3CCCC3)cc2)nc1Nc1cccc(S(=O)(=O)NC(C)(C)C)c1`: -92.4%; for `O=C(/C=C\n1cnc(-c2cc(C(F)(F)F)cc(C(F)(F)F)c2)n1)N1CC(F)(F)C1`: -68%; for `CSc1ccccc1Nc1nc(N2CCNCC2)nc2c(NCC3CC3)ncnc12`: -94.6%.
For `Nc1ncnc2c1nc(Br)n2[C@@H]1O[C@@H]2COP(=O)(O)O[C@H]2[C@H]1O`, the cell viability activity was -6.53%.
On to `CN(C)C(=O)C(CCN1CCC(O)(c2ccc(Cl)cc2)CC1)(c1ccccc1)c1ccccc1`, for which the cell viability activity was -75.2%.
Turning to `Nc1ncnc2c1c(-c1cccc(OCc3ccccc3)c1)cn2C1CC(CN2CCC2)C1` (stereo unspecified), the cell viability activity was -61.2%.
Still for that read-out and setting: the figure for `Cc1cnc(Nc2ccc(F)cc2Cl)nc1-c1c[nH]c(C(=O)N[C@H](CO)c2cccc(Cl)c2)c1` is -76%; for `CC(=O)Nc1nc(C)c(-c2ccc(Cl)c(S(=O)(=O)NCCO)c2)s1` it is -38.4%; for `Cc1ccc([N+](=O)[O-])cc1S(=O)(=O)N(C)/N=C/c1cnc2ccc(Br)cn12` it is -94.4%.
Still for that read-out and setting: the same measure for `Cc1cc(I)ccc1Nc1c(C(=O)NOCC2CC2)cc(F)c(F)c1F`: -71.6%; for `CCOc1cc2ncc(C#N)c(Nc3ccc(OCc4ccccn4)c(Cl)c3)c2cc1NC(=O)/C=C/CN(C)C`: -30.9%; for `CC(=O)c1cnc2ccc(-c3cc(Cl)c(O)c(Cl)c3)nc2c1N[C@H]1CC[C@H](CN(C)C)CC1`: -91.1%.
Turning to `O=C(Nc1c[nH]nc1-c1nc2ccc(CN3CCOCC3)cc2[nH]1)NC1CC1`, the cell viability activity was -71.2%.
Same read-out and setting: the figure for `C#CCC(Cc1cnc2nc(N)nc(N)c2n1)c1ccc(C(=O)N[C@@H](CCC(=O)O)C(=O)O)cc1` (stereo partly specified) is -61.7%.
